Test results published in PubChem BioAssay AID1159580 (chemical genetic matrix, 2015).
In all, about 5,500 compounds went through this assay and about 2,000 (36%) were called active. Roughly 18% stayed inconclusive and do not appear here. Cut-off read from the data, not from the text of the source: active = normalized growth mostly below about 0.91 (no sharp cut-off); inconclusive = no clear call, values can overlap the other calls; inactive = mostly above about 0.92. Some of the results follow.

Assay: chemical genetic growth profiling, strain panel (AID 1159580);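 note: tested at 20 µM; growth read once vehicle control cultures reached saturation at 30 °C; 1 = growth at the plate median or of vehicle wells; lower values mean less growth of the strain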
Details: growth OD
[1] = S. cerevisiae deletion strains, locus YAL013W, strain DEP1, active compounds read low
[2] = S. cerevisiae deletion strains, locus YGR078C, strain PAC10, active compounds read low
[3] = S. cerevisiae deletion strains, locus YNL153C, strain GIM3, active compounds read low
[4] = S. cerevisiae deletion strains, locus YPL241C, strain CIN2, active compounds read low

Measured: normalized growth

C=CCn1c(=O)c2c(nc(-c3ccc(S(=O)(=O)O)cc3)n2C)n(C)c1=O
inactive: [1] 0.982 | S. cerevisiae deletion strains, locus YAL040C, strain CLN3, active compounds read low 0.965 | S. cerevisiae deletion strains, locus YCL061C, strain MRC1 (second series), active compounds read low 0.985 | S. cerevisiae deletion strains, locus YDR363W, strain ESC2, active compounds read low 1.07 | S. cerevisiae deletion strains, locus YER002W, strain NOP16, active compounds read low 1.01 | [2] 0.997 | [3] 1.01 | S. cerevisiae deletion strains, locus YNL175C, strain NOP13, active compounds read low 1 | S. cerevisiae deletion strains, locus YNL197C, strain WHI3, active compounds read low 0.987 | S. cerevisiae deletion strains, locus YNL224C, strain SQS1, active compounds read low 0.99 | S. cerevisiae deletion strains, locus YOR083W, strain WHI5 (second series), active compounds read low 1.03 | [4] 0.979

CCOP(=S)(OCC)Oc1cc(C)nc(C(C)C)n1
inactive: [1] 0.978 | S. cerevisiae deletion strains, locus YBR021W, strain FUR4, active compounds read low 1.03 | S. cerevisiae deletion strains, locus YBR229C, strain ROT2, active compounds read low 0.955 | S. cerevisiae deletion strains, locus YCL029C, strain bik1, active compounds read low 0.985 | S. cerevisiae deletion strains, locus YDL035C, strain GPR1, active compounds read low 0.946 | S. cerevisiae deletion strains, locus YDL074C, strain BRE1, active compounds read low 0.901 | S. cerevisiae deletion strains, locus YDL101C, strain DUN1, active compounds read low 0.96 | S. cerevisiae deletion strains, locus YDL134C, strain PPH21, active compounds read low 0.995 | S. cerevisiae deletion strains, locus YDL185W, strain tfp1, active compounds read low 0.972 | S. cerevisiae deletion strains, locus YDL192W, strain arf1, active compounds read low 0.985 | S. cerevisiae deletion strains, locus YDR101C, strain arx1, active compounds read low 1 | S. cerevisiae deletion strains, locus YDR150W, strain NUM1, active compounds read low 0.984 | S. cerevisiae deletion strains, locus YDR162C, strain NBP2, active compounds read low 0.976 | S. cerevisiae deletion strains, locus YDR318W, strain mcm21, active compounds read low 0.98 | S. cerevisiae deletion strains, locus YDR388W, active compounds read low 0.991 | S. cerevisiae deletion strains, locus YDR502C, strain sam2, active compounds read low 0.994 | S. cerevisiae deletion strains, locus YEL061C, strain CIN8, active compounds read low 0.989 | S. cerevisiae deletion strains, locus YER110C, active compounds read low 0.981 | S. cerevisiae deletion strains, locus YER155C, strain BEM2, active compounds read low 0.996 | S. cerevisiae deletion strains, locus YER167W, strain BCK2, active compounds read low 0.99 | S. cerevisiae deletion strains, locus YGL078C, strain dbp3, active compounds read low 0.995 | S. cerevisiae deletion strains, locus YGL086W, strain mad1, active compounds read low 0.989 | S. cerevisiae deletion strains, locus YGL248W, strain PDE1, active compounds read low 0.961 | [2] 0.976 | S. cerevisiae deletion strains, locus YGR135W, strain pre9, active compounds read low 0.995 | S. cerevisiae deletion strains, locus YGR229C, strain SMI1, active compounds read low 0.991 | S. cerevisiae deletion strains, locus YGR252W, strain gcn5, active compounds read low 0.998 | S. cerevisiae deletion strains, locus YHR030C, strain SLT2, active compounds read low 0.988 | S. cerevisiae deletion strains, locus YHR079C, strain IRE1 (second series), active compounds read low 0.994 | S. cerevisiae deletion strains, locus YHR094C, strain hxt1, active compounds read low 0.996 | S. cerevisiae deletion strains, locus YHR129C, strain ARP1, active compounds read low 0.977 | S. cerevisiae deletion strains, locus YHR200W, strain rpn10, active compounds read low 0.993 | S. cerevisiae deletion strains, locus YIL066C, strain RNR3, active compounds read low 0.979 | S. cerevisiae deletion strains, locus YIL073C, strain SPO22, active compounds read low 1.01 | S. cerevisiae deletion strains, locus YIL125W, strain kgd1, active compounds read low 0.993 | S. cerevisiae deletion strains, locus YIR030C, strain dcg1, active compounds read low 0.995 | S. cerevisiae deletion strains, locus YJL095W, strain BCK1, active compounds read low 0.973 | S. cerevisiae deletion strains, locus YJL134W, strain LCB3, active compounds read low 0.982 | S. cerevisiae deletion strains, locus YJL168C, strain set2, active compounds read low 0.987 | S. cerevisiae deletion strains, locus YJL187C, strain SWE1 (second series), active compounds read low 0.978 | S. cerevisiae deletion strains, locus YJR043C, strain POL32, active compounds read low 0.991 | S. cerevisiae deletion strains, locus YJR075W, strain HOC1, active compounds read low 0.977 | S. cerevisiae deletion strains, locus YKL009W, strain mrt4, active compounds read low 0.949 | S. cerevisiae deletion strains, locus YKL068W, active compounds read low 0.993 | S. cerevisiae deletion strains, locus YKL085W, strain MDH1 (second series), active compounds read low 0.988 | S. cerevisiae deletion strains, locus YKL085W, strain MDH1, active compounds read low 0.988 | S. cerevisiae deletion strains, locus YKL190W, strain CNB1, active compounds read low 0.993 | S. cerevisiae deletion strains, locus YKR001C, strain vps1, active compounds read low 0.999 | S. cerevisiae deletion strains, locus YLR039C, strain RIC1, active compounds read low 0.966 | S. cerevisiae deletion strains, locus YLR058C, strain SHM2, active compounds read low 0.971 | S. cerevisiae deletion strains, locus YLR102C, strain apc9, active compounds read low 0.987 | S. cerevisiae deletion strains, locus YLR262C, strain YPT6, active compounds read low 0.946 | S. cerevisiae deletion strains, locus YLR268W, strain sec22, active compounds read low 0.993 | S. cerevisiae deletion strains, locus YLR330W, strain CHS5, active compounds read low 0.989 | S. cerevisiae deletion strains, locus YLR342W, strain FKS1 (second series), active compounds read low 0.975 | S. cerevisiae deletion strains, locus YLR371W, strain rom2, active compounds read low 0.995 | S. cerevisiae deletion strains, locus YLR418C, strain cdc73, active compounds read low 0.959 | S. cerevisiae deletion strains, locus YML016C, strain PPZ1, active compounds read low 0.993 | S. cerevisiae deletion strains, locus YML032C, strain rad52, active compounds read low 0.989 | S. cerevisiae deletion strains, locus YML124C, strain tub3, active compounds read low 0.998 | S. cerevisiae deletion strains, locus YMR078C, strain ctf18, active compounds read low 0.991 | S. cerevisiae deletion strains, locus YMR223W, strain ubp8, active compounds read low 0.988 | S. cerevisiae deletion strains, locus YMR263W, strain SAP30, active compounds read low 0.98 | S. cerevisiae deletion strains, locus YMR307W, strain GAS1, active compounds read low 0.976 | S. cerevisiae deletion strains, locus YNL067W, strain RPL9B, active compounds read low 0.972 | S. cerevisiae deletion strains, locus YNL128W, strain TEP1, active compounds read low 0.957 | [3] 0.984 | S. cerevisiae deletion strains, locus YNL233W, strain BNI4, active compounds read low 0.984 | S. cerevisiae deletion strains, locus YNL250W, strain rad50, active compounds read low 0.984 | S. cerevisiae deletion strains, locus YNL271C, strain bni1, active compounds read low 0.992 | S. cerevisiae deletion strains, locus YNL298W, strain CLA4, active compounds read low 0.995 | S. cerevisiae deletion strains, locus YNL307C, strain MCK1, active compounds read low 0.998 | S. cerevisiae deletion strains, locus YNL322C, strain KRE1, active compounds read low 0.978 | S. cerevisiae deletion strains, locus YNR052C, strain pop2, active compounds read low 0.99 | S. cerevisiae deletion strains, locus YOL006C, strain TOP1, active compounds read low 0.967 | S. cerevisiae deletion strains, locus YOL012C, strain htz1 0.881 | S. cerevisiae deletion strains, locus YOL147C, strain pex11, active compounds read low 0.998 | S. cerevisiae deletion strains, locus YOR061W, strain CKA2, active compounds read low 0.967 | S. cerevisiae deletion strains, locus YOR069W, strain VPS5, active compounds read low 0.989 | S. cerevisiae deletion strains, locus YOR136W, strain idh2, active compounds read low 0.986 | S. cerevisiae deletion strains, locus YOR144C, strain elg1, active compounds read low 0.995 | S. cerevisiae deletion strains, locus YOR184W, strain ser1, active compounds read low 0.987 | S. cerevisiae deletion strains, locus YOR316C, strain cot1, active compounds read low 0.975 | S. cerevisiae deletion strains, locus YPL055C, strain LGE1, active compounds read low 0.956 | [4] 0.989 | S. cerevisiae deletion strains, locus YPR119W, strain clb2, active compounds read low 0.997 | S. cerevisiae deletion strains, locus YPR141C, strain kar3, active compounds read low 0.984 | S. cerevisiae deletion strains, locus YPR163C, strain tif3, active compounds read low 1 | S. cerevisiae deletion strains, locus YPR167C, strain met16, active compounds read low 0.987 | S. cerevisiae deletion strains, strain wtn01, active compounds read low 1 | S. cerevisiae strains, strain wild type, active compounds read low 0.987
